The source of these data is ChEMBL document CHEMBL2218924, “A broad activity screen in support of a chemogenomic map for kinase signalling research and drug discovery” (Biochem J, 2013).

The target in assay [1] is Mast/stem cell growth factor receptor Kit (Homo sapiens) (UniProt P10721). The conditions noted are these: at 1 µM.
For assay [2] the target is unchanged. The conditions noted are these: at 10 µM.
Assay [3] addresses Proto-oncogene tyrosine-protein kinase Src (Homo sapiens) (UniProt P12931). As to conditions: at 1 µM.
For assay [4] the target is unchanged. The conditions noted are these: at 10 µM.
Assay [5] has as its target Serine/threonine-protein kinase mTOR (Homo sapiens) (UniProt P42345). The conditions noted are these: at 1 µM.
Assay [6] shares this target. The conditions noted are these: at 10 µM.
For assay [7] the target is unchanged. As to conditions: at 1 µM. The source holds these as a separate data set.
For assay [8] the target is unchanged. As to conditions: at 10 µM. The source holds these as a separate data set.
Assay [9] has as its target Ribosomal protein S6 kinase beta-1 (Homo sapiens) (UniProt P23443). As to conditions: at 1 µM.
The target is the same in assay [10]. The conditions noted are these: at 10 µM.
For assay [11], the target named is Serine/threonine-protein kinase Nek6 (Homo sapiens) (UniProt Q9HC98). The conditions noted are these: at 1 µM.
Assay [12] has the same target. The conditions noted are these: at 10 µM.
For assay [13], the target named is Serine/threonine-protein kinase Nek7 (Homo sapiens) (UniProt Q8TDX7). As to conditions: at 1 µM.
For assay [14] the target is unchanged. The conditions noted are these: at 10 µM.
Assay [15] has as its target T1, Serine/threonine-protein kinase NLK (Homo sapiens) (UniProt Q9UBE8).
T1 sequence (whole entry): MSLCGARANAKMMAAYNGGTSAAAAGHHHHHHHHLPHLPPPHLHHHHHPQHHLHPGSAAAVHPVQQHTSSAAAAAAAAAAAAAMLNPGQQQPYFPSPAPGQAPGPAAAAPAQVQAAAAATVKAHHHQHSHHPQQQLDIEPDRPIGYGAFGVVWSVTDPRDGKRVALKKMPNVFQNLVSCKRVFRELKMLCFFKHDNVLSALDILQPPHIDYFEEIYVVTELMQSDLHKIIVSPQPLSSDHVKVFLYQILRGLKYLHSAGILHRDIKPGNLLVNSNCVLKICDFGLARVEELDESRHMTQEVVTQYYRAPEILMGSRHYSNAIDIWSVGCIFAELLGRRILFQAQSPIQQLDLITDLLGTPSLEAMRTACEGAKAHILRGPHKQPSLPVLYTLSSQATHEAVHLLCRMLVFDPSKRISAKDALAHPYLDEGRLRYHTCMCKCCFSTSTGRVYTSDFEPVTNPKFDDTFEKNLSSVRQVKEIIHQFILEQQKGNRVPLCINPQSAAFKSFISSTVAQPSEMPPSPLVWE
The conditions noted are these: at 10 µM.

Assay [16] deals with Serine/threonine-protein kinase PAK 2 (Homo sapiens) (UniProt Q13177). As to conditions: at 1 µM.
Assay [17] has the same target. The conditions noted are these: at 10 µM.
In assay [18] the target is T1, Serine/threonine-protein kinase NLK (Homo sapiens). The conditions noted are these: at 1 µM.

Sequence of Serine/threonine-protein kinase PAK 2 (Homo sapiens) (Q13177 whole entry): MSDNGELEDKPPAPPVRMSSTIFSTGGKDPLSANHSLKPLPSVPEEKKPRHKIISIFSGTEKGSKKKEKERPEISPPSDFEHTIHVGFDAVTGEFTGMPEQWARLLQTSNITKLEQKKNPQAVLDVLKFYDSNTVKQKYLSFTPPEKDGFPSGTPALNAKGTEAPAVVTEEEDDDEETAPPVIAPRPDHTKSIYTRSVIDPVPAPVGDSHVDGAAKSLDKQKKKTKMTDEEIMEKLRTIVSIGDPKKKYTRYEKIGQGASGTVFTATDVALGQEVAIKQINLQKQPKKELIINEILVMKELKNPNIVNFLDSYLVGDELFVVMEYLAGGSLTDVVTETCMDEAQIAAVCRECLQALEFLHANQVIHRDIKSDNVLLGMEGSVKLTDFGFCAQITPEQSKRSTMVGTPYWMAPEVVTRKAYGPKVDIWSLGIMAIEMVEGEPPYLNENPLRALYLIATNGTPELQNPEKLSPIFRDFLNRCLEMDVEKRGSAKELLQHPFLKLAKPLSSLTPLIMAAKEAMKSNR
Sequence of Proto-oncogene tyrosine-protein kinase Src (Homo sapiens) (P12931 2-536 limits assumed): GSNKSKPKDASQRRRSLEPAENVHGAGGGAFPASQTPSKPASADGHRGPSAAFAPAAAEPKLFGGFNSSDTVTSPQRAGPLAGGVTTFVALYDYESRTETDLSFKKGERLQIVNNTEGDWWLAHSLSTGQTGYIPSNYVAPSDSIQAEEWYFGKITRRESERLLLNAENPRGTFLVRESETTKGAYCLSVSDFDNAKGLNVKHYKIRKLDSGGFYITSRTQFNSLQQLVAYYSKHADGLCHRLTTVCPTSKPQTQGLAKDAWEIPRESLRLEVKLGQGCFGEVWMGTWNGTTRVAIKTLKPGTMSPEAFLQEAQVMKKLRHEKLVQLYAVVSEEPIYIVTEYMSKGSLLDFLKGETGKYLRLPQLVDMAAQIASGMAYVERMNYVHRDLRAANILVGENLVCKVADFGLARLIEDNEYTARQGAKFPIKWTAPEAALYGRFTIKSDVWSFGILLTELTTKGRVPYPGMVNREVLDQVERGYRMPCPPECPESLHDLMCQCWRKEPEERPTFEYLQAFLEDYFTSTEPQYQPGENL
Sequence of Mast/stem cell growth factor receptor Kit (Homo sapiens) (P10721 whole entry): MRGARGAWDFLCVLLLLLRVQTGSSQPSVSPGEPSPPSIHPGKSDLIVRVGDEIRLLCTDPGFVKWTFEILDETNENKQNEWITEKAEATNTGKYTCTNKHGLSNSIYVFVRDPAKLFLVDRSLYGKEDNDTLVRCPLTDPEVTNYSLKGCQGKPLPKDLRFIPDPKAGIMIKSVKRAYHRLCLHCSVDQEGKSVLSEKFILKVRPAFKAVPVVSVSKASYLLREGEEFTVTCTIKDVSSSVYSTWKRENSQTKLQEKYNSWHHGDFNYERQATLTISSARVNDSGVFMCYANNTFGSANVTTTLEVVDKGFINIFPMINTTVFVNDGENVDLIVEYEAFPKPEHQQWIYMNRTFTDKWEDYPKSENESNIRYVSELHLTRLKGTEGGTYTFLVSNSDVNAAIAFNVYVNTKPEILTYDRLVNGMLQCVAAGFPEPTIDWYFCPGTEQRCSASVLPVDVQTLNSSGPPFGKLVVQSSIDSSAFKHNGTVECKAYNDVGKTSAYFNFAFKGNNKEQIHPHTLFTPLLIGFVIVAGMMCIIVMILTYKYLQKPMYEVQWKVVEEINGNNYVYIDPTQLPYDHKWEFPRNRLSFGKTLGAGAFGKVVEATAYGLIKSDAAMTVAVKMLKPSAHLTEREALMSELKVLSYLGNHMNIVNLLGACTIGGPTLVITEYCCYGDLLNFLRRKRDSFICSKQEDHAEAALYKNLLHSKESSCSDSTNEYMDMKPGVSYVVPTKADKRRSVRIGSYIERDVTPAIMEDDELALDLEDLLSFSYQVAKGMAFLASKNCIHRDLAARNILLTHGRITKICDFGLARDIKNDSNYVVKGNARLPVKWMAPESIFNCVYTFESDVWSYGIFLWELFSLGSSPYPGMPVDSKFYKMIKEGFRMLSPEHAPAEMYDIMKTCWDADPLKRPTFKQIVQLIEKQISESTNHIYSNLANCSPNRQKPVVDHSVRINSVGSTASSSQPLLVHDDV
Sequence of Ribosomal protein S6 kinase beta-1 (Homo sapiens) (P23443 whole entry, looked up): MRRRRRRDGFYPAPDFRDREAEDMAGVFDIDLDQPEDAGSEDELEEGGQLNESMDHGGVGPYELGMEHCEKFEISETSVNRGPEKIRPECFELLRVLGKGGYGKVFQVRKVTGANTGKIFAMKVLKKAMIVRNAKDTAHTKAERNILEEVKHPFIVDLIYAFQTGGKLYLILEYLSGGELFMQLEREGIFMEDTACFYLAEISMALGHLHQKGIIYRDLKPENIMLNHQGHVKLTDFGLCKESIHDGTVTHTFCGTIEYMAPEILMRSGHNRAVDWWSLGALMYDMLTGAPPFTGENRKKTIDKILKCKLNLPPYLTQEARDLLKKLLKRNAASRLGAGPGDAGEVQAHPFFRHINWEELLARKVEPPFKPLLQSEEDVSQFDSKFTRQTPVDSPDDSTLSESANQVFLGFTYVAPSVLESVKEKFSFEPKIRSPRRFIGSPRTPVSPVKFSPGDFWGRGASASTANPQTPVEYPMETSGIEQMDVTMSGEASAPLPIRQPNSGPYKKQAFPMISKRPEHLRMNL
Sequence of Serine/threonine-protein kinase Nek6 (Homo sapiens) (Q9HC98 whole entry): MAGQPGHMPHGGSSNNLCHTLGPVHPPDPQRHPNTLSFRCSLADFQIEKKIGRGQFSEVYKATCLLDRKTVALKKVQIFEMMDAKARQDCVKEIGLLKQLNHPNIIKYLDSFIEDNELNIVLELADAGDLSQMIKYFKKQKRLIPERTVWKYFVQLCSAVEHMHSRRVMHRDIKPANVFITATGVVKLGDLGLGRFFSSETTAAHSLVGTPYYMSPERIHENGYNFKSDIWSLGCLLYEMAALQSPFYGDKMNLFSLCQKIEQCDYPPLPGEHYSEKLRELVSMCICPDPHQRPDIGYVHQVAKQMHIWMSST
Sequence of Serine/threonine-protein kinase Nek7 (Homo sapiens) (Q8TDX7 whole entry, looked up): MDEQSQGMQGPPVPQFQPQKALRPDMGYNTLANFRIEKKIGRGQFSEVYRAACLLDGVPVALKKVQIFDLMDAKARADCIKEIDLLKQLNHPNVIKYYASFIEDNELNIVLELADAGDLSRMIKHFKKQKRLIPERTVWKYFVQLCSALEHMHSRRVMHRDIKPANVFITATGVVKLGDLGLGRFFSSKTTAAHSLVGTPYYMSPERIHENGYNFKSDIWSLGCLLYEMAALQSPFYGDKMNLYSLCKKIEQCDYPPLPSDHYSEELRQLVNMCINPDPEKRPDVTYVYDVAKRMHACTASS

One may read the residual activity as the signal under treatment as a percentage of the control signal. Regarding `Nc1n[nH]c2nnc(-c3c(-c4ccccc4)nn4ccccc34)cc12`, the residual activity is 95% in [1]; 108% in assay [2]; 103% in assay [3]; 77% in assay [4]; 113% in [5]; 97% in assay [6]. Moreover, the residual activity was 129% in assay [7]; 87% in assay [8]; 112% in [9]; 100% in assay [10]; 107% (inactive) in assay [11]; 98% in assay [12]. Moreover, the residual activity in assay [13] is 106% (inactive); in assay [14] it was 106% (inactive); in assay [15] it was 74%; in assay [16], 98%; in [17] it was 87%.

On to `O=C(O)c1ccc2c3c1cccc3c(=O)n1c3ccccc3nc21`, for which the residual activity in assay [1] came out at 122%; in [2] it was 119%; in assay [3], 120%; in assay [4], 95%; in assay [5] it was 105%; in [6], 59%. Also, the residual activity in assay [7] was 98%; in assay [8] it was 39%; in assay [9], 89%; in assay [10] it was 46%; in assay [11], 109% (inactive); in assay [12], 101%. Moreover, the residual activity is 114% (inactive) in assay [13]; 108% (inactive) in [14]; 107% in assay [18]; 72% in assay [15]; 101% in assay [16]; 95% in assay [17].

Consider `O=c1c2ccccc2[nH]c(=S)n1CCN1CCC(=C(c2ccc(F)cc2)c2ccc(F)cc2)CC1`, for which the residual activity stood at 106% in [1]; 89% in [2]; 85% in assay [3]; 97% in [4]; 78% in [5]; 85% in assay [6]. Further, the residual activity in assay [7] is 107%; in assay [8] it was 69%; in assay [9], 79%; in assay [10], 42%; in assay [11], 99% (inactive); in assay [12], 107%. Also, the residual activity in assay [13] was 103% (inactive); in assay [14], 94% (inactive); in assay [18], 111%; in [15], 93%; in assay [16], 103%; in assay [17] it was 103%.

For the compound `CC(=O)c1ccc(N2CCOCC2)cc1O`, the residual activity amounted to 101% in [2]; 86% in assay [3]; 93% in [4]; 104% in assay [7]; 55% in assay [9]; 46% in [10]. In addition, the residual activity was 98% (inactive) in assay [13]; 97% in [18]; 83% in assay [15]; 104% in [16]; 97% in assay [17].

On to `Ic1cccc(CSc2nnc(-c3ccncc3)o2)c1`, for which the residual activity in assay [1] turned out to be 97%; in assay [2], 102%; in [3], 113%; in assay [4] it was 83%; in assay [5], 108%; in [6], 102%. Further, the residual activity in assay [7] is 108%; in assay [8], 109%; in assay [9] it was 55%; in assay [10], 32%; in assay [11] it was 113% (inactive); in assay [12], 115%. The residual activity is 101% (inactive) in assay [13]; 81% (inactive) in [14]; 89% in assay [18]; 89% in [15]; 104% in [16]; 92% in [17].

In the case of `CN(C)CCCn1cc(C2=C(c3c[nH]c4ccccc34)C(=O)NC2=O)c2ccccc21`, the residual activity turned out to be 82% in [3]; 84% in [5]; 83% in [7]; 11% in [9]; 2% in [10]; 113% in [12]. Also, the residual activity in assay [13] was 117% (inactive); in assay [14] it was 121% (inactive); in [18], 127%; in assay [15] it was 88%; in [16], 115%.

For the compound `Oc1ccc(Nc2nc(-c3ccc(Cl)cc3)cs2)cc1`, the residual activity in assay [1] is 110%; in [2], 76%; in assay [3] it was 116%; in [4], 93%; in [5] it was 102%; in assay [6], 83%. Moreover, the residual activity was 103% in [7]; 106% in assay [8]; 119% in [9]; 87% in assay [10]; 116% (inactive) in [11]; 123% in assay [12]. Also, the residual activity in [13] is 110% (inactive); in [14] it was 106% (inactive); in assay [18], 110%; in assay [15] it was 74%; in assay [16], 105%; in [17] it was 106%.

With `c1ccc(-c2n[nH]cc2-c2ccnc3ccccc23)nc1`, the residual activity is 101% in assay [1]; 107% in [2]; 86% in [3]; 90% in [4]; 85% in assay [7]; 102% in assay [8]. Besides, the residual activity in assay [9] stood at 72%; in assay [10], 58%; in assay [18] it was 72%; in [15], 27%; in [16], 107%; in assay [17], 88%.

`Cc1cncc2cccc(S(=O)(=O)N3CCCN(C(=O)CN)C[C@H]3C)c12`: the residual activity in assay [3] was 86%; in assay [4], 96%; in assay [11] it was 88% (inactive); in assay [13], 88% (inactive); in [14], 98% (inactive); in [18], 90%. Besides, the residual activity was found to be 86% in assay [15] and 82% in assay [17].

Regarding `Nc1cccc(-c2cc3c(Oc4cccc(O)c4)ncnc3[nH]2)c1`, the residual activity in assay [1] is 20%; in [2], 2%; in [3], 6%; in assay [4], -3%; in assay [6], 83%; in [7], 122%. The residual activity in [8] came to 94%; in [9], 71%; in assay [10] it was 49%; in [18] it was 79%; in assay [15], 33%; in assay [16] it was 105%. In assay [17], the residual activity is 70%.

Take `Cc1nc(-c2ccccc2)c(-c2ccncc2)o1`: the residual activity in assay [1] is 124%; in assay [2], 98%; in [3], 113%; in assay [4], 81%; in [5], 109%; in assay [6], 103%. Moreover, the residual activity was 116% in assay [7]; 94% in assay [8]; 83% in assay [9]; 56% in assay [10]; 105% (inactive) in assay [11]; 107% (inactive) in assay [13]. Also, the residual activity is 106% (inactive) in [14]; 103% in assay [18]; 48% in assay [15]; 102% in assay [16]; 101% in [17].

In the case of `COc1cc2ncnc(N3CCN(C(=O)Nc4ccc(Oc5ccccc5)cc4)CC3)c2cc1OC`, the residual activity in [1] turned out to be 37%; in [2] it was 7%; in assay [3] it was 95%; in assay [4], 97%; in [5] it was 107%; in [6], 102%. The residual activity in assay [7] was 98%; in [8], 99%; in assay [11], 91% (inactive); in assay [12] it was 126%; in assay [13], 97% (inactive); in assay [14], 113% (inactive). The residual activity in assay [18] turned out to be 88%; in assay [15], 89%; in assay [16] it was 110%; in assay [17], 86%.

As to `O=C1Nc2ccc(Br)cc2/C1=C\c1cc2c([nH]1)CCCC2`, the residual activity in [1] stood at 66%; in assay [2] it was 43%; in assay [3] it was 73%; in assay [4], 99%; in assay [5], 116%; in [6], 104%. Also, the residual activity in [7] was 110%; in assay [8], 103%; in assay [9], 84%; in [10] it was 51%; in [11] it was 104% (inactive); in assay [12], 102%. For the same compound, the residual activity was 101% (inactive) in [13]; 102% (inactive) in assay [14]; 97% in [18]; 97% in assay [15]; 113% in assay [16]; 100% in assay [17].

For the compound `CC[n+]1c(/C=C/N(C)c2ccccc2)n(-c2ccccc2)c2ccc(-c3nc4ccccc4s3)cc21`, the residual activity in assay [1] was determined as 123%; in assay [2] it was 106%; in assay [3], 85%; in assay [4], 128%; in [5], 85%; in assay [6] it was 86%. For the same compound, the residual activity was 84% in assay [7]; 79% in [8]; 130% in assay [9]; 71% in [10]; 108% (inactive) in [11]; 88% in assay [12]. In addition, the residual activity in [13] was 117% (inactive); in assay [14], 138% (inactive); in assay [15], 89%; in assay [16], 109%; in assay [17], 81%.

For the compound `Cc1ccc(NC2=CC(=O)c3sc(C)nc3C2=O)cc1`, the residual activity in assay [1] was 101%; in [2] it was 107%; in [4] it was 87%; in assay [5], 96%; in [6], 99%; in assay [7], 100%. Also, the residual activity in [8] was 86%; in [9], 115%; in [10], 78%; in [11], 106% (inactive); in assay [12], 104%; in assay [13], 109% (inactive). The residual activity in [14] was 92% (inactive); in assay [18], 86%; in assay [15], 85%; in assay [16], 93%; in assay [17], 92%.
